AHR act = AHR activators, primary screen, cell-based, luminescence, luciferase reporter, human; Aryl hydrocarbon receptor (Homo sapiens), P35869; AHR-responsive luciferase reporter cells; activation, % at 5 µM; 320,000 compounds, 2.5% hits; in the data active = activation above about 47%;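 note: 0% = vehicle wells and 100% = reference agonist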
ADAM17 inh = ADAM17 inhibitors, primary screen, biochemical, QFRET; recombinant ADAM17, EDANS/DABCYL FRET peptide cleavage; inhibition, % at 6.95 µM; 370,000 compounds, 0.83% hits; AID 720648, 2013;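 active = inhibition above the mean of compounds lying between control limits plus 3 SD, set per campaign, cut at about 8.5% in these data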;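 note: 0% = DMSO-only wells as the low control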
rCAG binder = binders of r(CAG) RNA repeats, primary screen, biochemical, fluorescence; r(CAG) RNA repeat, TO-PRO-1 dye displacement fluorescence; inhibition, % at 3 µM; 370,000 compounds, 1.3% hits;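 active = inhibition above the plate cutoff, the mean of all test compounds on that plate plus 3 SD, cut at about 35% in these data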;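 note: 0% = DMSO alone and 100% = 100 µM mitoxantrone as full dye displacement; higher means more dye released from RNA so lower well fluorescence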
NR3A LBD binder = binders of NR3A ligand-binding domain, primary screen, biophysical, differential scanning fluorimetry, uHTS. Glutamate receptor ionotropic, NMDA 3A (GRIN3A) ligand-binding domain. NR3A LBD differential scanning fluorimetry, Tm shift; 0% = protein alone, 100% = glycine-bound protein. Tm shift relative to glycine control, % at 25 µM. 340,000 compounds, 2.5% hits;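 active = melting temperature shift of at least 10% of the positive control shift, at one fixed dose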
KLK7 zymogen act = proKLK7 zymogen activators, primary screen, biochemical, fluorescence intensity; activation, % at 7 µM; Kallikrein-7 (Homo sapiens), P49862; 370,000 compounds, 0.9% hits; purified proKLK7, EDANS-DABCYL substrate fluorescence; 100% is mature enzyme control, 0% vehicle;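 active = activation above the mean of all tested compounds plus 3 SD, computed per campaign excluding outliers beyond control limits, cut at about 13% in these data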
ADAM10 inh = human ADAM10 inhibitors, primary screen, biochemical, QFRET, HTS. Disintegrin and metalloproteinase domain-containing protein 10 (Homo sapiens), O14672. recombinant ADAM10, EDANS/DABCYL FRET peptide cleavage, 3 h. inhibition, % at 7 µM. 370,000 compounds, 0.62% hits. AID 720582, 2013;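 active = inhibition above a per-campaign cutoff equal to the mean of compounds falling between control-based bounds plus 3 SD, cut at about 20% in these data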;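 note: 0% = DMSO wells while the 100% control is not disclosed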
proKLK7 act conf = proKLK7 zymogen activators, confirmation, biochemical, fluorescence intensity, triplicate | shares compounds with KLK7 zymogen act | activation, % at 7 µM | 3,200 compounds, 68% hits | purified proKLK7, EDANS-DABCYL substrate fluorescence; scaled: vehicle 0, mature enzyme 100;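 active = activation, as change over the incubation, above the mean of all tested compounds plus 3 SD, cut at about 13% in these data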
EDANS-DABCYL int = EDANS-DABCYL substrate optical interference, artefact control for kallikrein-7 zymogen activator project, biochemical, fluorescence intensity, high throughput; shares compounds with KLK7 zymogen act; no enzyme, 4 h; solvent 0%, active enzyme control 100%; AID 686952, 2013; activation, % at 7 µM; 3,200 compounds, 80% hits;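 active = activation above the all-compound mean plus 3 SD, ignoring values outside control-based bounds, cut at about 4.8% in these data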;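 note: value is the 4 h activation minus the activation read at time zero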
The depositor's hits bear a star; i = inactive; . = no result shown; ! = repeats disagree. An excerpt weighted towards active compounds, which were near 7% of everything screened.

SMILES | AHR act | ADAM17 inh | rCAG binder | NR3A LBD binder | KLK7 zymogen act | ADAM10 inh | proKLK7 act conf | EDANS-DABCYL int
CC(=O)Nc1ccc(-c2csc(Nc3ccc(S(N)(=O)=O)cc3)n2)cc1 | 0 | 0 | 10 | -4 | -1 | 2 | . | .
CCC(=O)Oc1ccc2c(c1)OC1(OC(C)=O)OC(C)CC1=C2C (centres undefined) | 3 | i | -7 | -1 | 297* | i | 610* | 615*
O=C(O)c1cc2c(ccc3ccccc32)oc1=O | 5 | i | 1 | . | 34* | i | 41* | 42*
Cc1nc2ccc(S(=O)(=O)NCC(=O)NCc3cccs3)cc2s1 | . | -4 | 0 | . | 0 | -13 | . | .
COc1ccc(OC)c(S(=O)(=O)N(CCc2ccc(OC)c(OC)c2)Cc2cccs2)c1 | . | 5 | 4 | . | 1 | 8 | . | .
COC1=C[C@H](C(=O)NCc2ccccn2)[C@H](C)[C@@H](c2ccccc2)CC1=O | . | -5 | 5 | . | 0 | -11 | . | .
COc1ccc(C2NC(=O)c3ccccc3N2)c(OC)c1OC (centres undefined) | . | i | -1 | . | 33* | i | 45* | 47*
COC(=O)c1ccc(OCC(O)CN2CCc3cc(OC)c(OC)cc3C2c2ccccc2)cc1 (centres undefined) | 3 | -36 | 0 | 0 | 67* | -82 | 4 | 0
Oc1[nH]c2ccccc2c1N=NC(=S)NCC1CCCO1 (centres undefined) | 3 | 3 | 3 | 6 | 1 | 7 | . | .
Clc1ccccc1Cn1nnc(-c2ccccc2)n1 | 41 | 0 | -1 | 0 | 0 | -5 | . | .
O=C(OCC(=O)N1CCCc2ccccc21)c1cc(Br)ccc1O | 4 | -6 | -6 | 2 | 0 | -7 | . | .
C=CCn1c(N)c(C(=O)OC(C)(C)C)c2nc3ccccc3nc21 | . | i | -2 | 9 | 46* | i | 80* | 71*
CCN(CC)C(=O)COc1ccc2oc(-c3ccco3)cc(=O)c2c1 | 6 | i | 0 | -2 | 28* | i | 52* | 55*
COc1ccc(C(=O)Oc2ccc3ccc(=O)oc3c2)cc1 | 0 | -48 | 2 | -2 | 19* | -111 | 122* | 128*
O=c1c2ccccc2sn1-c1ccc(F)cc1 | 13 | -1 | 2 | 4 | 0 | 0 | . | .
CC1(C)CC(=O)c2cc(OCC(=O)N3CCCCCC3)ccc2O1 | 5 | i | -2 | 1 | 26* | i | 68* | 75*
Cc1ccc(C)c(NS(=O)(=O)c2ccc3oc(=O)ccc3c2)c1 | 2 | 6 | 6 | 2 | -1 | 7 | . | .
O=C(NCc1ccco1)O[C@@H]1CC[C@@]23CCCN2C(=O)CCC[C@H]3C1 | . | -2 | . | . | . | -3 | . | .
Cc1ccc(S(=O)(=O)N2[C@@H](c3ccc(Br)cc3)C(C(=O)O)=CC[C@H]2c2cccc(C)c2)cc1 | -1 | -4 | 5 | -7 | 0 | -10 | . | .
O=C(Oc1ccc2ccc(=O)oc2c1)c1ccccc1 | 0 | -374 | -1 | -1 | 242* | i | 589* | 593*
Nc1ccccc1/C=C/c1ccccc1N | . | i | 3 | 2 | 85* | i | 61* | 66*
Cc1oc2c(c(C)cc3oc(=O)c(CC(=O)N[C@H](C(=O)O)C(C)C)c(C)c32)c1C | . | -92 | 22 | 0 | 15* | -238 | 6 | 13*

Screening results from PubChem.
